# Activity calls are given as the source filed them.
# Key:
# [1] = system: Plasmodium falciparum Sir2 (PF13_0152, Sir2A); assay: Plasmodium falciparum Sir2A binding compounds – biochemical, small-molecule microarray, 635 nm fluorescence, primary screen (AID 1098); conditions: fluorescence 635 nm, higher = more signal;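 further: score merges spot fluorescence intensity with its signal-to-noise ratio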
# [2] = probe aDKK1 binding to arrayed compounds – biochemical, biotinylated probe, 635/667 nm fluorescence, primary screen (AID 1099); conditions: small-molecule microarray, higher = more signal;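 further: score merges 667nm spot fluorescence with signal to noise across triplicate slides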
# [3] = probe aCHRDL2 binding to arrayed compounds – biochemical, biotinylated probe, 635/667 nm fluorescence, primary screen (AID 1100); conditions: small-molecule microarray, higher = more signal
# [4] = change in splice reporter luminescence, either direction, cell-based, HEK293, spliceosome inhibition project, primary screen (AID 1101); conditions: HEK293 splicing luciferase reporter, 24 h, higher = more signal, called active from +8 up or from −8 down;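 further: HEK293 cells carrying a splicing-competent luciferase reporter gene; test concentration not given here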
# [5] = biological target: Fibroblast growth factor 10 (Homo sapiens) (UniProt O15520); assay: compounds binding fibroblast growth factor 10 – biochemical, small-molecule microarray, 635 nm fluorescence, primary screen (AID 1102); conditions: FGF10 binding, fluorescence 635 nm, higher = more signal
# [6] = system: glycogen synthase kinase-3 (GSK3A per assay name; protocol says GSK3B); assay: compounds binding glycogen synthase kinase-3 – biochemical, small-molecule microarray, 635 nm fluorescence, GSK3A, primary screen (AID 1103); conditions: fluorescence 635 nm, higher = more signal; further: the record names both GSK3A and GSK3B
# [7] = biological target: Epidermal growth factor receptor (Homo sapiens) (UniProt P00533); assay: compounds binding epidermal growth factor receptor – biochemical, small-molecule microarray, 635 nm fluorescence, primary screen (AID 1104); conditions: EGFR binding, higher = more signal;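 further: score merges 667 nm emission intensity with spot signal to noise over triplicate slides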
# [8] = biological target: Follistatin-related protein 3 (Homo sapiens) (UniProt O95633); assay: compounds binding follistatin-related protein 3 – biochemical, small-molecule microarray, 635 nm fluorescence, primary screen (AID 1105); conditions: FSTL3 binding, higher = more signal;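 further: score merges emission near 667 nm and signal to noise per printed spot across three slides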
# [9] = biological target: Dickkopf-related protein 1 (Homo sapiens) (UniProt O94907); assay: small molecules binding DKK1 protein – biochemical, small-molecule microarray, 635 nm fluorescence scan, primary screen (AID 1106); conditions: higher = more signal;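 further: score merges emission near 667 nm with signal to noise over three replicate slides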
# [10] = system: Inhibin beta A chain (activin A); assay: small molecules binding activin A – biochemical, small-molecule microarray, 635 nm fluorescence scan, primary screen (AID 1107); conditions: INHBA, higher = more signal;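 further: mouse activin A protein probed at 4.33 µg/mL on printed slides; score merges bound-protein fluorescence near 667 nm with spot signal-to-noise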
# [11] = system: Human papillomavirus type 1a protein E7 (residues 44-93); assay: small molecules binding HPV E7 44-93 – biochemical, small-molecule microarray, residues 44-93, 635 nm fluorescence, primary screen (AID 1108); conditions: fluorescence 635 nm, higher = more signal;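 further: E7 fragment applied at 1 µg/mL in TBST for 1 h at 4 C; score combines spot fluorescence with its signal to noise ratio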
# [12] = hepatitis C replication reporter changes, two-sided – Huh7 cells, luciferase reporter, HCV replication inhibitor project, primary screen (AID 1109); conditions: Huh7 HCV replicon luciferase reporter, 48 h; higher = more signal;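 further: huh7 hepatoma cells harbouring a luciferase neomycin HCV replicon reporter; luciferase luminescence as measure of HCV replicon replication; test concentration not given here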
# [13] = biological target: Left-right determination factor 2 (Homo sapiens) (UniProt O00292); assay: small molecules binding LEFTY2 protein – biochemical, small-molecule microarray, 635 nm fluorescence scan, primary screen (AID 1110); conditions: higher = more signal
# [14] = biological target: Calmodulin-1 (Homo sapiens) (UniProt P0DP23); assay: small molecules binding calmodulin-1 with EGTA – biochemical, small-molecule microarray, Cy5-labelled CALM1, profiling panel (AID 1111); conditions: Cy5-CALM1 binding fluorescence, higher = more signal;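 further: labelled calmodulin applied in Tris saline Tween buffer holding calcium plus EGTA and DTT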
# [15] = biological target: Calmodulin-1 (Homo sapiens) (UniProt P0DP23); assay: small molecules binding Ca-loaded calmodulin-1 – biochemical, small-molecule microarray, Cy5-labelled CALM1, plus calcium, artefact control for SMM control-protein annotation, profiling panel (AID 1112); conditions: Cy5-CALM1 binding fluorescence, higher = more signal;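 further: score merges spot fluorescence with signal to noise from triplicate slides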
# [16] = probe aWnt5a binding to arrayed compounds – biochemical, biotinylated probe, 635/667 nm fluorescence, primary screen (AID 1113); conditions: small-molecule microarray, higher = more signal;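 further: score merges 667 nm fluorescence intensity with signal-to-noise per printed feature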
# [17] = probe aShh binding to arrayed compounds – biochemical, biotinylated probe, 635/667 nm fluorescence, primary screen (AID 1114); conditions: small-molecule microarray, higher = more signal;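 further: probe is biotin-labelled aShh protein from a stem cell growth factor screen; measures binding of labelled protein to compounds printed on the slide; score merges feature fluorescence at 667 nm with signal-to-noise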
# [18] = probe aNog binding to arrayed compounds – biochemical, biotinylated probe, 635/667 nm fluorescence, primary screen (AID 1115); conditions: small-molecule microarray, higher = more signal;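 further: probe is biotinylated aNog protein used at 0.15 µg/mL for 1 h at 4 C; z-score combines 667 nm fluorescence of each spot with its signal to noise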
# [19] = biological target: Torsin-1A-interacting protein 1 (Homo sapiens) (UniProt Q5JTV8); assay: compound microarray binding of lysate hLAP1 – cell lysate, small-molecule microarray, COS7 lysate, 635/667 nm fluorescence, primary screen (AID 1116); conditions: 635 nm fluorescence, higher = more signal
# [20] = biological target: Alpha-bungarotoxin (Bungarus multicinctus) (UniProt P60615); assay: compounds binding labelled alpha-BTX control protein – biochemical, small-molecule microarray, Alexa647 label, 635/667 nm fluorescence, artefact control for SMM control protein annotation, profiling panel (AID 1117); conditions: alpha-BTX-A647 binding fluorescence, higher = more signal
# Alpha-bungarotoxin (Bungarus multicinctus), sequence (P60615 whole entry, looked up): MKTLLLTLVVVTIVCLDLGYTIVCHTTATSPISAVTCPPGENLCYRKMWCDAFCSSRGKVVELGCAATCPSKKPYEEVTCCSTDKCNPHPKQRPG
# Dickkopf-related protein 1 (Homo sapiens), sequence (O94907 whole entry, looked up): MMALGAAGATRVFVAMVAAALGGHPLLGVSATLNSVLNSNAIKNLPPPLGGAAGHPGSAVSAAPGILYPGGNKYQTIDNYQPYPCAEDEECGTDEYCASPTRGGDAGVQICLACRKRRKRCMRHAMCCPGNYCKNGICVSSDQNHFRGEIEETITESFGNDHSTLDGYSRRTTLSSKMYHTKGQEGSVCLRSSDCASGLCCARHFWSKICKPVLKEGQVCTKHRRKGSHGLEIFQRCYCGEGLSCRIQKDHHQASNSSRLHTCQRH
# Follistatin-related protein 3 (Homo sapiens), sequence (O95633 whole entry, looked up): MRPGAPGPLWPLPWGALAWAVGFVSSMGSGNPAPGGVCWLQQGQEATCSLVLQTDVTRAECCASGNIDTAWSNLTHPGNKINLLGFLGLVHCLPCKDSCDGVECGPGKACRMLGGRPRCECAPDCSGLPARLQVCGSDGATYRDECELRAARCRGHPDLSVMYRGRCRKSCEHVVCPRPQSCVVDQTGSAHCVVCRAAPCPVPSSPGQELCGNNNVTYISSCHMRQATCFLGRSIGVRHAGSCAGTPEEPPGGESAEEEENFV
# Torsin-1A-interacting protein 1 (Homo sapiens), sequence (Q5JTV8 whole entry, looked up): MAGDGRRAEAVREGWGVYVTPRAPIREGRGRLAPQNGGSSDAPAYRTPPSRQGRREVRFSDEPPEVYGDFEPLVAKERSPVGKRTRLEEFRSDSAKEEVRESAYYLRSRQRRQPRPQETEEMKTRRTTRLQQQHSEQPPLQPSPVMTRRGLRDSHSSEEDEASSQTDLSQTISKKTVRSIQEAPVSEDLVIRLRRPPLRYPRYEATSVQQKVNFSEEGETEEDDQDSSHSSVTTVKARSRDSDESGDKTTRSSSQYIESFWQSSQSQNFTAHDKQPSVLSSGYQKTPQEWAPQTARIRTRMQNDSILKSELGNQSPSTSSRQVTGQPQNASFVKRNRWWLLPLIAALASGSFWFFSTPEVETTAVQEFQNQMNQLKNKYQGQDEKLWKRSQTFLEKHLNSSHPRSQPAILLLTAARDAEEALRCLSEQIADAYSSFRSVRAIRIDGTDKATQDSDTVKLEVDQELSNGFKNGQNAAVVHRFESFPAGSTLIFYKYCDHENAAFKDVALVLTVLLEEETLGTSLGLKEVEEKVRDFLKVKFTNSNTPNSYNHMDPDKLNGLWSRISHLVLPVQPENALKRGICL
# Epidermal growth factor receptor (Homo sapiens), sequence (P00533 whole entry, looked up): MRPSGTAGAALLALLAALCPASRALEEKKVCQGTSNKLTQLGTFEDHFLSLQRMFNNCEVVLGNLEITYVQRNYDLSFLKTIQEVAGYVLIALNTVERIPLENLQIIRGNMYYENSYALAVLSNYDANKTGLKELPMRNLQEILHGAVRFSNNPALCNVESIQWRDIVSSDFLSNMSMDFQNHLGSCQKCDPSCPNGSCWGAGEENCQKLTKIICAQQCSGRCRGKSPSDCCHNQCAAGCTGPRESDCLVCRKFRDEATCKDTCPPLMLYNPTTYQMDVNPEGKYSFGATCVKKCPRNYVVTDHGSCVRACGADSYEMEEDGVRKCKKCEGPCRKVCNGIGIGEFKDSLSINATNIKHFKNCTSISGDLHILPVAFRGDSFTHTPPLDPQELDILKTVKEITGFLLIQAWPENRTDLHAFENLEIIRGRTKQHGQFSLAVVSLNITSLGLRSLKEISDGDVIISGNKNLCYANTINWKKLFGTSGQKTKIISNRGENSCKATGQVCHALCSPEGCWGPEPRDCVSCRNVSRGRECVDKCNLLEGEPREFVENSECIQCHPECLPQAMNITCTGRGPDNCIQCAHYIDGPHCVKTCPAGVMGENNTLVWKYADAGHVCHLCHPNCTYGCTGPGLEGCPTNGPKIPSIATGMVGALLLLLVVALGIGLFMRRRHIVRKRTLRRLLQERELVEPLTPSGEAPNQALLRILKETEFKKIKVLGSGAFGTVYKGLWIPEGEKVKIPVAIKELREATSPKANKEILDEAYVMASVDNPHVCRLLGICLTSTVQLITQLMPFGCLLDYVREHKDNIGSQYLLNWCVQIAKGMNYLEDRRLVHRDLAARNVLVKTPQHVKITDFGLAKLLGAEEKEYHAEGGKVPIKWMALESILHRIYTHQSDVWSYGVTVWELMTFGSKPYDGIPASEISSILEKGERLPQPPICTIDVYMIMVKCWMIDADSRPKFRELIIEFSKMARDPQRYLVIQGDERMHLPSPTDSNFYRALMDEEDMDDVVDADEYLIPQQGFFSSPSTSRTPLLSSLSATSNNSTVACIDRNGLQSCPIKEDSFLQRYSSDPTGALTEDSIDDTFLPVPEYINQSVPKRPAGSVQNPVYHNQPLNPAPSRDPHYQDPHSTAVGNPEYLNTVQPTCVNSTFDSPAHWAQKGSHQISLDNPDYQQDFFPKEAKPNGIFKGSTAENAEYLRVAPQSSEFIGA
# Fibroblast growth factor 10 (Homo sapiens), sequence (O15520 whole entry, looked up): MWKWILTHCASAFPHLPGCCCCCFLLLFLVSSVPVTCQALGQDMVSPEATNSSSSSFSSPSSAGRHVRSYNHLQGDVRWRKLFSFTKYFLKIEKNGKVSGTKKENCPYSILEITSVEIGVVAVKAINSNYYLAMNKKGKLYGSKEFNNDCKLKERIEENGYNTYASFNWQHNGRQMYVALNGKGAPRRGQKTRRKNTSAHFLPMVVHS
# Left-right determination factor 2 (Homo sapiens), sequence (O00292 whole entry, looked up): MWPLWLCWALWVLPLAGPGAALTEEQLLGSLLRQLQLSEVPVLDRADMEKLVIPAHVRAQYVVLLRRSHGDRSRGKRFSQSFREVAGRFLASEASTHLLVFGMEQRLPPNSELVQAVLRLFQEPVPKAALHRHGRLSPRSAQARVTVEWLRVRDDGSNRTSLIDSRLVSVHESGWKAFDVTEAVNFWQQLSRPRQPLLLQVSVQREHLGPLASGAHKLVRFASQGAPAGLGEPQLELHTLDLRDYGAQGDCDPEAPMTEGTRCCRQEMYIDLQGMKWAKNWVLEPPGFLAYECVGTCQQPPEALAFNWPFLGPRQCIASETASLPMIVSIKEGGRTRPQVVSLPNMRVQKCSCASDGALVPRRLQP
Compound,composite z-score [1],composite z-score [2],composite z-score [3],z-score [4],composite z-score [5],composite z-score [6],composite z-score [7],composite z-score [8],composite z-score [9],composite z-score [10],composite z-score [11],z-score [12],composite z-score [13],composite z-score [14],composite z-score [15],composite z-score [16],composite z-score [17],composite z-score [18],composite z-score [19],composite z-score [20]
C[C@@H](c1ccccc1)N1C(=O)[C@H]2[C@H]3[C@H](O)[C@H](O)CC(=NNC(=O)OCc4ccccc4)[C@H]3CC[C@H]2C1=O,-0.0979,0.24,0.794,0.373 (inactive),0.0359,-0.354,0.191,-0.461,-0.415,0.0683,-0.269,-2.23,0.495,0.12,-0.726,-0.0735,0.0815,-0.0567,0.464,0.284
CC(C)CON=C1C[C@@H](O)[C@@H](O)[C@@H]2[C@@H]3C(=O)N(Cc4ccccc4)C(=O)[C@@H]3CC[C@@H]12,-0.511,-0.278,-0.737,-0.28 (inactive),0.5,0.649,0.571,0.617,0.836,-0.269,0.673,-0.19,0.409,-0.312,-0.475,-0.0792,-0.365,-0.321,0.0394,-0.102
COc1ccc([Si](C)(C)[C@H]2[C@H](CC(=O)N3CCC[C@H]3CO)O[C@@]3(C(=O)N(Cc4cccc(N5C(=O)COc6ccccc65)c4)c4ccccc43)[C@@H]2C)cc1,1.21,-0.248,-0.364,-0.867 (inactive),0.369,0.803,0.771,0.959,0.519,0.572,1.08,-2.51,0.805,1.36,0.487,0.0556,-0.17,0.274,1.16,-0.654
C[C@H]1Cc2c(-c3ccccc3)nc3c(c2CO1)CN(CCOc1ccccc1)CC3,1.21,-0.357,-0.815,-0.512 (inactive),1.19,1.28,0.65,1.29,0.94,0.127,1.33,-0.56,0.945,0.491,-0.416,-0.0203,0.147,-0.0172,0.0704,0.269
CCOC(=O)CCN1C(=O)[C@H]2[C@H]3[C@H](O)C=CC(=O)[C@@H]3CC[C@H]2C1=O,0.0705,-0.222,-0.437,-0.173 (inactive),0.605,0.323,0.678,0.518,0.541,-0.0901,-0.219,0.158,0.61,-0.0738,-0.583,-0.202,-0.262,-0.147,0.174,0.335
O=C1[C@H]2[C@H]3[C@H](O)[C@H](O)CC(=NO[C@@H]4O[C@H](CO)[C@@H](O)[C@H](O)[C@H]4O)[C@@H]3CC[C@H]2C(=O)N1Cc1ccccc1,0.133,-0.195,-0.269,-0.847 (inactive),0.503,-0.817,0.331,-0.0746,-0.0034,-1.43,0.33,0.506,0.792,-0.225,-1.24,-0.136,0.225,-0.433,0.392,-0.187
O=C1[C@H]2[C@H]3[C@H](O)[C@H](O)CC(=NO[C@@H]4O[C@H](CO)[C@@H](O)[C@H](O)[C@H]4O)[C@H]3CC[C@H]2C(=O)N1C1CCCCC1,0.643,0.0533,-0.0589,-0.381 (inactive),0.0041,0.266,-0.0158,-0.182,-0.191,-1.65,1.3,0.524,0.271,-0.0656,-0.0964,-0.0721,0.0062,0.604,0.129,0.0855
CO[C@@H]1COC(=O)CC=C[C@@H](C)[C@@H]2C=C[C@@H](O)[C@@H](COC(=O)CC=C[C@H]1C)O2,0.661,-0.325,-1.08,-0.953 (inactive),0.954,0.524,0.935,1.48,0.804,1.12,-0.438,0.464,1.12,-1.24,-2.11,-0.252,0.0756,-0.444,-0.208,-0.114
CC(CCC(=O)OC[C@H]1O[C@H](C#Cc2ccccc2)C=C[C@@H]1Oc1ccc(C)cc1)=NO[C@@H](C)c1cn([C@H](CO)Cc2ccccc2)nn1,0.737,-0.406,-0.52,-1.62 (inactive),0.304,-0.28,0.313,0.28,0.256,-0.146,0.507,-1.97,0.381,-0.329,-0.385,-0.152,0.108,-0.12,-0.0538,1.76

# Reference: PubChem BioAssay
